Measured values reported in PubChem BioAssay AID624404 (Broad Institute, 2012).
The campaign covered roughly 1,800 compounds. About 710 (39%) were called active. Roughly 28% stayed inconclusive and do not appear here.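 The calls were made as follows: active = luciferase signal rise whose fitted curve crosses a set activity limit at or below the top valid tested dose; inconclusive = flat fit with 30 to 70% rise, or poor fit; inactive = signal falling, flat within 30%, or crossing above top dose.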 These entries were drawn from the full list. Entries with a potency or affinity are not part of this list.

Test: luciferase activators in glycosylation-insensitive reporter cells, dose response, counter-screen for N-linked glycosylation inhibitor project, D54 LucT cells, luminescence, cherry pick (AID 624404)
Settings: D54 LucT luciferase reporter counterscreen, 24 h; series mostly up to 19.5 µM

Structure (SMILES)	outcome
CCc1ccc(Oc2coc3cc(OCC(=O)Nc4cc(C)ccc4C)ccc3c2=O)cc1	inactive
COc1cc(C2=NOC(C(=O)NCc3ccc(F)cc3)C2)cc(OC)c1OC (stereo unspecified)	inactive
CN(C)S(=O)(=O)c1ccc(N2CCCC2)c(C(=O)Nc2nccs2)c1	inactive
COc1cc(Nc2c3c(nc4ccccc24)CCC3)cc(OC)c1OC	inactive
CCOC(=O)c1[nH]c(C)c(C(=O)OCC(=O)NC(C)c2ccc(F)cc2)c1C (stereo unspecified)	inactive
CCOC(=O)c1nnc(-c2ccc(C)cc2)nc1Sc1ccccc1Cl	inactive
CCOC(=O)c1[nH]c(COC(=O)CCOc2ccccc2OC)c(C(=O)OCC)c1C	inactive
Cc1cc2c(=Cc3ccc(N(C)C)cc3)c3ccccc3n2[n+]1C	inactive
COc1cc(-c2nc3ccc(N4CCN(C)CC4)cc3[nH]2)cc(OC)c1OC	inactive
COc1ccc2c(-c3cc4ccc(OCc5ccc(F)cc5)cc4oc3=O)cc(=O)oc2c1	inactive
CC1Cc2ccccc2N1C(=O)CSc1nn2c(=O)c(C(C)(C)C)nnc2s1 (stereo unspecified)	inactive
C#CC(=O)CC1(CN(Cc2ccccc2)C(=O)OC(C)(C)C)CCCCC1	inactive
COc1ccc(Cl)cc1NC(=O)CN(C)CC(=O)Nc1cc(OC)c(OC)c(OC)c1	inactive
CCC12CCC3c4ccc(O)cc4CCC3C1CC(O)C2O (stereo unspecified)	inactive
O=C(c1cccc([N+](=O)[O-])c1)N1CCN(c2cccc(Cl)c2)CC1	inactive
c1ccc(-n2nnnc2-c2cccc3ccccc23)cc1	inactive
c1ccc(-c2n[nH]c(-c3ccccc3)c2-c2nc3ccccc3[nH]2)cc1	inactive
COc1ccc(NC(=O)CSc2c3c(nc4ccccc24)CCCC3)c(OC)c1	inactive
CN(C)c1ccc(-c2ccnc3c2CC(C)(C(=O)NCc2ccccc2)O3)cc1 (stereo unspecified)	inactive
O=C(N/N=C/c1ccc2c(c1)OCO2)c1sc2cc(Cl)ccc2c1Cl	inactive
CCOC(=O)/C=C/C(=O)Nc1ccc(S(=O)(=O)N(C)c2ccccc2)cc1	inactive
COc1ccc(OC)c(/C=C/c2ccc3cccc(O)c3n2)c1	inactive

Structure (SMILES)	outcome
O=C(COc1ccc(/C=N/NC(=O)c2cc3ccccc3o2)cc1Cl)Nc1ccccc1	inactive
O=C(O)CCC/C=C\C[C@@H]1[C@@H](/C=C/[C@@H](O)COc2cccc(Cl)c2)[C@H](O)C[C@@H]1O	inactive
COc1cc2c(cc1OC)C(c1ccccc1)N(C(=O)CCl)CC2 (stereo unspecified)	inactive
CCOc1ccc(C2c3cc(OC)c(OC)cc3CC(=O)N2c2ccc(OC)cc2)cc1 (stereo unspecified)	inactive
COc1ccc(CCn2c(=N)c(C(=O)NC3CCCC3)cc3c(=O)n4ccccc4nc32)cc1OC	inactive
Cn1cnc([N+](=O)[O-])c1Oc1ccc2ccccc2c1	inactive
COc1ccc(/C=C/C(=O)c2ccc3c4c(cccc24)CC3)cc1OC	inactive
COc1cc(/C=C2/CCC/C(=C\c3cc(O)c(OC)c(Cl)c3)C2=O)cc(Cl)c1O	inactive
C=CCn1c(SCC(=O)c2[nH]c(C)c(C(=O)OC)c2C)nc2scc(-c3ccc(OC)c(OC)c3)c2c1=O	inactive
Cc1cc(NC(=O)CSc2nc(C3CC3)nc3sc(C)c(C)c23)no1	inactive
CCOc1ccc(NC(=O)C(=O)NCCN2CCN(S(=O)(=O)c3ccc(C)cc3)CC2)cc1	inactive
CN(C)CCCN1C(=O)c2cccc3c(Br)ccc(c23)C1=O	inactive
Cc1cccc(N2CCN(C(=O)c3ccncc3)CC2)c1C	inactive
Cc1nn(C(C)(C)C)c(OC(=O)c2ccc3c(c2)OCO3)c1Sc1ccccc1	inactive
c1ccc(-c2cc(NCCN3CCCCC3)c3ccccc3n2)cc1	inactive
c1ccc2cc3c(NCCN4CCOCC4)ccnc3cc2c1	inactive
Cc1cc(C)nc(/N=C(\N)Nc2ccc(OCc3ccccc3)cc2)n1	inactive
CCOC(=O)Nc1c2ccccc2nc2ccccc12	inactive
Cc1cccc2c(N)c3c(nc12)N(C)CC3	inactive
COc1cc2c(C(=O)N3CCN(c4cccc(Cl)c4)CC3)cn(C)c(=O)c2cc1OC	inactive
Cc1ccc(S(=O)(=O)Cc2ccc(C(=O)N3CCN(c4cccc(C)c4C)CC3)o2)cc1	inactive
COc1ccc(NC(=O)C2(C)Cc3c(-c4cccc(NC(C)=O)c4)ccnc3O2)cn1 (stereo unspecified)	inactive

Structure (SMILES)	outcome
CC(=O)Nc1cccc(-c2ccnc3c2CC(C)(C(=O)NCc2ccco2)O3)c1 (stereo unspecified)	inactive
CC1(C(=O)NCC2CC2)Cc2c(-c3cccc(C(F)(F)F)c3)ccnc2O1 (stereo unspecified)	inactive
CC(=O)Nc1cccc(-c2ccnc3c2CC(C)(C(=O)Nc2cccc(C(C)=O)c2)O3)c1 (stereo unspecified)	inactive
COc1ccc(C2=NOC(C(=O)NCc3ccc(F)cc3)C2)cc1OC (stereo unspecified)	inactive
COC(=O)CNC(c1ccccc1Cl)c1cc(Br)ccc1NC(=O)CCN1CCOCC1 (stereo unspecified)	inactive
Cc1cc(-n2c(C)cc(C(=O)CCl)c2C)no1	inactive
CCN(CC)S(=O)(=O)c1cc(NC(=O)Cn2ncc(Cl)c(Cl)c2=O)ccc1C	inactive
O=C(C[C@@H]1C[C@H]2c3cc(NC(=O)c4cccnc4)ccc3O[C@H]2[C@H](CO)O1)NCc1ccc(Oc2ccccc2)cc1	inactive
COc1ccc(Nc2nc(N)c(C(=O)c3ccc(F)cc3)s2)cc1	inactive
Cn1cnc(Sc2ncnc3nc[nH]c23)c1[N+](=O)[O-]	inactive
O=C(Nc1cccc(-c2nc3ncccc3o2)c1)c1sc2ccccc2c1Cl	inactive
COc1ccc(-c2cc3ccccc3oc2=O)cc1NC(=S)NC(=O)c1ccc2c(c1)OCCO2	inactive
COc1ccccc1OCC(=O)N/N=C/C=C/c1ccc([N+](=O)[O-])o1	inactive
Oc1cccc(Nc2c3ccccc3nc3ccccc23)c1	inactive
Oc1ccc(Nc2nc(NCC3CCCO3)c3ccccc3n2)cc1 (stereo unspecified)	inactive
COc1ccc(C2Nc3ccc4ccccc4c3-c3c2c(=O)oc2ccccc32)cc1 (stereo unspecified)	inactive
COc1cc2c(cc1OC)C(c1cc(Br)ccc1F)N(C(=O)CCl)CC2 (stereo unspecified)	inactive
COc1ccc(S(=O)(=O)Nc2cccc3ccc(O)cc23)cc1	inactive
Oc1cc(Nc2ccccc2)cc2cccnc12	inactive
CCOC(=O)C(CC)(CC)C(=O)/C=C/c1cccc(Br)c1	inactive
COc1ccc(N2CCc3c(C)nc4c(OC)cccc4c32)cc1	inactive
COc1ccc(N2CCc3c(C)nc4c(OC)cc(OC)cc4c32)cc1	inactive
